Activity calls are given as the source filed them.

Test [1] can be described thus: E. coli DRC41 culture turbidity changes, primary screen, E. coli filamentation inducer project, strain DRC41, OD650, 48 h (AID 1152).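 Note: E. coli MC1000 strain DRC41 lacking acrAB efflux pump and sulA.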 The note with it: E. coli DRC41 (acrAB sulA), higher = more signal, called active from +8 up or from −8 down.
The nature of test [2]: small-molecule binders of probe aLefty1, primary screen, biochemical, small-molecule microarray, 635/667 nm fluorescence (AID 1153).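 Note: score merges spot fluorescence with signal-to-noise ratio from the scanned slide images.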 The settings on record: higher = more signal.
Test [3] can be described thus: PSAC antagonists in infected red cells, primary screen, cell-based, P. falciparum Indochina, OD700, 1 h (AID 1154). The note with it: P. falciparum Indochina infected RBC osmotic lysis, higher = more signal, called active from +8 up or from −8 down.
The nature of test [4]: PSAC antagonists in infected red cells, primary screen, cell-based, P. falciparum Indochina, OD700, 2 h (AID 1155).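 Note: lysis reports solute entry through the parasite surface anion channel PSAC; channel blockers reduce lysis of infected cells.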 The settings on record: P. falciparum Indochina infected erythrocytes, osmotic lysis OD700; higher = more signal, called active from +8 up or from −8 down.
The nature of test [5]: osmotic lysis modulators in infected erythrocytes, primary screen, PSAC antagonist project, cell-based, P. falciparum Indochina, OD700, 3 h (AID 1156). The settings on record: higher = more signal, called active from +8 up or from −8 down.
The nature of test [6]: PSAC antagonists in infected red cells, primary screen, cell-based, P. falciparum Indochina, OD700, 18 h (AID 1157). The settings on record: P. falciparum Indochina infected erythrocytes, osmotic lysis OD700, 18 h; higher = more signal, called active from +8 up or from −8 down.
Test [7] is described as follows: modulators of S6 phosphorylation in cells, primary screen, cell-based, A549, cytoblot, luminescence, serum-stimulated (AID 1158).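 Note: serum-stimulated A549 lung adenocarcinoma cells; signal is phosphorylated S6 detected by cytoblot immunostaining with HRP secondary.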 The note with it: A549 phospho-S6 cytoblot, 5 h, higher = more signal.
For test [8], the target named is NADPH oxidase 2 (Homo sapiens) (UniProt P04839). Description: NOX2-dependent H2O2 signal modulators, primary screen, NOX inhibitor project, cell-based, HEK293-NOX2, PMA-stimulated, Amplex Red fluorescence (AID 1159). Note: test concentration not given here. The note with it: 45 min, higher = more signal, called active from +8 up or from −8 down.
Test [9] deals with NADPH oxidase 4 (Homo sapiens) (UniProt Q9NPH5). Description: NOX4-dependent H2O2 signal modulators, primary screen, NOX inhibitor project, cell-based, HEK293-NOX4, tetracycline-induced, Amplex Red fluorescence (AID 1160). The note with it: 45 min, higher = more signal, called active from +8 up or from −8 down.
Test [10] has as its target NADPH oxidase 5 (Homo sapiens) (UniProt Q96PH1). As to the kind of experiment: NOX5-dependent H2O2 signal modulators, primary screen, NOX inhibitor project, cell-based, HEK293-NOX5, Amplex Red fluorescence (AID 1161). The settings on record: HEK293-NOX5, ionomycin, 45 min, higher = more signal.
Test [11] can be described thus: A549 cell viability effects, profiling panel, calcein-AM fluorescence, 48 h, basal (AID 1162). Note: test concentration not given here. The note with it: higher = more signal.
A short description of test [12]: adipocyte viability effects, profiling panel, cell-based, 3T3-L1 adipocytes, calcein-AM fluorescence, 48 h, basal (AID 1163). Note: test concentration not given here. The settings on record: 3T3-L1 adipocytes viability, higher = more signal.
Test [13] can be described thus: HepG2 cell viability effects, profiling panel, calcein-AM fluorescence, 48 h, basal (AID 1164). Note: test concentration not given here. The settings on record: higher = more signal.
A short description of test [14]: MM1S cell viability effects, profiling panel, calcein-AM fluorescence, 48 h, basal (AID 1165).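 Note: viability of MM1S multiple myeloma cells under basal unstimulated conditions; test concentration not given here.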 The note with it: higher = more signal.
A short description of test [15]: basal RPMI8226 viability, no added stimulus, profiling panel, cell-based, calcein-AM fluorescence, 48 h, PK04 Diversity Set (AID 1166).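 Note: cells grown under basal conditions without added stimulus; test concentration not given here.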 The settings on record: RPMI8226 myeloma viability, higher = more signal.
Test [16] is described as follows: basal HepG2 mitochondrial membrane potential changes, profiling panel, cell-based, JC-1 fluorescence, 24 h, 100 nL compound (AID 1167). Note: test concentration not given here. The settings on record: higher = more signal.
The nature of test [17]: basal 3T3-L1 adipocyte mitochondrial potential changes, profiling panel, cell-based, JC-1 fluorescence, 3T3-L1 adipocytes, 24 h, 100 nL compound (AID 1168). Note: test concentration not given here. The settings on record: JC-1 mitochondrial fluorescence, higher = more signal, called active from +8 up or from −8 down.
Test [18] in a line: basal RPMI8226 mitochondrial membrane potential changes, profiling panel, cell-based, JC-1 fluorescence, 24 h, 100 nL compound (AID 1169). Note: test concentration not given here. The settings on record: RPMI8226 myeloma, JC-1 mitochondrial potential fluorescence, higher = more signal.
The nature of test [19]: basal MM1S mitochondrial membrane potential changes, profiling panel, cell-based, JC-1 fluorescence, 24 h, 100 nL compound (AID 1170). Note: test concentration not given here. The settings on record: higher = more signal.
The nature of test [20]: A549 lung cancer cell viability effects, profiling panel, resazurin fluorescence, 24 h, PK04 Diversity Set (AID 1171). Note: test concentration not given here. The settings on record: higher = more signal, called active from +8 up or from −8 down. Background: Resazurin is reduced to fluorescent resorufin, in cell work by metabolically active cells.

Sequence of NADPH oxidase 5 (Homo sapiens) (Q96PH1 whole entry, looked up): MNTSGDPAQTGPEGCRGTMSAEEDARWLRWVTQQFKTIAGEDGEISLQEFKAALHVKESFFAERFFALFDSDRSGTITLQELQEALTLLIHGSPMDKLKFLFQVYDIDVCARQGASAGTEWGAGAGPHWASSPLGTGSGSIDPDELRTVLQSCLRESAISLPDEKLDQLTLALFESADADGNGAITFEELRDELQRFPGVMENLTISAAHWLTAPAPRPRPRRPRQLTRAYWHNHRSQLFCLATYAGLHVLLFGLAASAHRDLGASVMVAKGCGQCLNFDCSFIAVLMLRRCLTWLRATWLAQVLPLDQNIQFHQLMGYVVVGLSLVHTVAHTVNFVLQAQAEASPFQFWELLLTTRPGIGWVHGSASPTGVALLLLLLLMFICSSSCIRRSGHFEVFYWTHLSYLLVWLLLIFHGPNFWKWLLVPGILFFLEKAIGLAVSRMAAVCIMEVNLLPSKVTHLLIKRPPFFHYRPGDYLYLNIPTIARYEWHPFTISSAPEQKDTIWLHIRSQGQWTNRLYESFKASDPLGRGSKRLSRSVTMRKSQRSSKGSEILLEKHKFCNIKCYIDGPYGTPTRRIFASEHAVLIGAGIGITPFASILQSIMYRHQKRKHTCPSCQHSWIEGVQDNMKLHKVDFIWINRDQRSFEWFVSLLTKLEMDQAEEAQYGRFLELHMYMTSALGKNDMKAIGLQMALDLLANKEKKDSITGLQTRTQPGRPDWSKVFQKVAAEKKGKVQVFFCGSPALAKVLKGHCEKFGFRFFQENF
Sequence of NADPH oxidase 4 (Homo sapiens) (Q9NPH5 whole entry, looked up): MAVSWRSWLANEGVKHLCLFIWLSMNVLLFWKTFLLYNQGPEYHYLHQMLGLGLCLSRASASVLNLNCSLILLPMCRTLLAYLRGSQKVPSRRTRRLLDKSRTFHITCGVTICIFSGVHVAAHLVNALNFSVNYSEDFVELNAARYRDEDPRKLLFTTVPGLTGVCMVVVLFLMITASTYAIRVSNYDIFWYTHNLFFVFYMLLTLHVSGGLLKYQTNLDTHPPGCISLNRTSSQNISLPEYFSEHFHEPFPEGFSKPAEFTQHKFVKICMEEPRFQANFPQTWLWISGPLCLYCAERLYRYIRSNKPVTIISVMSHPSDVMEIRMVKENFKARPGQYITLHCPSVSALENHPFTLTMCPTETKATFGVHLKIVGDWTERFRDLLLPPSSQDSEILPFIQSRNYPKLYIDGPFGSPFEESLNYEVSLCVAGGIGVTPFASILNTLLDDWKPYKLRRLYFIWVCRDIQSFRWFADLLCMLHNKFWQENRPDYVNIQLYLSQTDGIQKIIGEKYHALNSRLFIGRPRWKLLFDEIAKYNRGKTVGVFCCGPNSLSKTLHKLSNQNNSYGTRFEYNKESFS
Sequence of NADPH oxidase 2 (Homo sapiens) (P04839 whole entry, looked up): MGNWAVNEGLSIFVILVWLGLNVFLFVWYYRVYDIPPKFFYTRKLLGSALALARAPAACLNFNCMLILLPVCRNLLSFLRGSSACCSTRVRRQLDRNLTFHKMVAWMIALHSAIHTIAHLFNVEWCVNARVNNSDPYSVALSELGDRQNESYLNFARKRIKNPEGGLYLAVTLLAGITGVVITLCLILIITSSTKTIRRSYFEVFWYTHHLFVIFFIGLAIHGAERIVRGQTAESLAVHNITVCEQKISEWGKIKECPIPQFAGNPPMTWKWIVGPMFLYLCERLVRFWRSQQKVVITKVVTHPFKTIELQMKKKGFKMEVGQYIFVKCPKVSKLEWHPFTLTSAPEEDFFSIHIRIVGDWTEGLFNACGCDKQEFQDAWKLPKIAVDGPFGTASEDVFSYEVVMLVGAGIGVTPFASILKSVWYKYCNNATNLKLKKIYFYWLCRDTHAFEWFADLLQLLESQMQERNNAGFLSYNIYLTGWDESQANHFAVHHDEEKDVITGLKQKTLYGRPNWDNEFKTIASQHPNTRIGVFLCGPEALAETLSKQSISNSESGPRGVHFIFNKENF

Regarding `Cc1ccc(C(C)CC(O)C2C=CC3C(=O)N(c4ccccc4)C(=O)C3N2Nc2ccc([N+](=O)[O-])cc2)o1` (stereo not given), the z-score is -0.571 (inactive) in test [1]; 9.35 (active) in test [3]; 2.22 (inactive) in test [4]; 0.0777 (inactive) in test [5]; 1.49 (inactive) in [6]; -0.359 in test [7]. Moreover, the z-score in test [8] was 0.414 (inactive); in [9] it was -0.521 (inactive); in test [10], -1.27; in test [11], -0.483; in [12], 0.0852; in [13], 0.268. The z-score in test [14] was -0.0308; in test [15], -0.259; in test [16], -0.414; in test [17], -2.12 (inactive); in test [18], -0.0508; in test [19], -1.54. Besides, in test [20], the z-score is 0.35 (inactive). This compound yielded a composite z-score in [2] of 0.218.

Regarding `CCOC(=O)C1=CCC(c2ccccc2)N(S(=O)(=O)CC[Si](C)(C)C)C1` (stereo not given), the z-score is -0.348 (inactive) in test [1]; 2.49 (inactive) in test [3]; 0.767 (inactive) in test [4]; -0.0704 (inactive) in test [5]; 0.561 (inactive) in [6]; -0.215 in test [7]. For the same compound, the z-score was 0.183 (inactive) in [8]; 0.976 (inactive) in test [9]; -0.179 in test [10]; -0.557 in test [11]; -0.047 in test [12]; 0.413 in test [13]. Also, the z-score in [14] was -1.76; in test [15], 0.582; in test [16], 4.48; in test [17], -0.0119 (inactive); in [18], -0.119; in [19], -1.66. For the same compound, in [20], the z-score is 0.866 (inactive). In test [2], this compound came in with a composite z-score of -0.147.

Regarding `COc1ccc([Si](C)(C)[C@H]2[C@H](CCO)O[C@@]3(C(=O)N(C)c4c(Br)cc(C)cc43)[C@@H]2C)cc1`, the z-score in test [1] is -1.28 (inactive); in test [3], 7.79 (inactive); in test [4] it was 1.8 (inactive); in [5] it was -2.17 (inactive); in test [6], 0.987 (inactive); in test [7] it was 0.0508. The z-score in [8] is -1.41 (inactive); in [9] it was -1.15 (inactive); in [10] it was -0.777; in test [11] it was -4.21; in test [12], -1.8; in test [13] it was -4.77. Besides, the z-score in test [14] is -2.69; in [15] it was -4.31; in [16] it was -2.21; in test [17], 0.343 (inactive); in test [18] it was -1.05; in test [19], -2.29. The z-score in [20] was -6.97 (inactive). The same compound showed a composite z-score in [2] of 0.0486.

As to `COC(=O)c1c(CC[C@@H](CO)NC(=O)N2CCC[C@H]2Cn2cc(-c3ccccn3)nn2)oc(C(C)=O)c1C(=O)OC`, the z-score in test [1] was 1.04 (inactive); in test [3] it was 1.58 (inactive); in test [4], -0.448 (inactive); in [5], -0.315 (inactive); in [6], -0.741 (inactive); in test [7], 0.882. The z-score in [8] is -2.6 (inactive); in test [9], -1.44 (inactive); in test [10], -1.84; in test [11] it was -0.204; in test [12], 1; in [13], -1.02. Besides, the z-score in test [14] was 0.208; in test [15] it was 1.18; in test [16], -0.443; in test [17], -0.922 (inactive); in test [18], 0.859; in [19], -0.475. Also, the z-score in [20] is 0.133 (inactive). Besides, in test [2], the composite z-score was -0.101.

Consider `O=C1NC(=O)C2C1C=CC(C(O)Cc1ccccc1)N2Nc1ccc(Cl)cc1Cl` (stereo not given), for which the z-score in test [1] was -0.78 (inactive); in test [3] it was 4.35 (inactive); in [4], 0.953 (inactive); in test [5] it was 0.273 (inactive); in test [6], 1.15 (inactive); in test [7], -0.834. The z-score in test [8] is -1.28 (inactive); in test [9], -5.02 (inactive); in test [10] it was -1.9; in [11], 0.447; in test [12], -0.0852; in test [13], -1.57. Besides, the z-score in test [14] is -0.988; in test [15], -0.388; in [16] it was -1.73; in test [17] it was -0.00872 (inactive); in [18], -0.371; in test [19], -0.375. For the same compound, the z-score in test [20] is -0.519 (inactive). The composite z-score in [2] came out at 0.599.

`O=C1O[C@H](c2ccccc2)[C@H](c2ccccc2)N2[C@H]1[C@@H](C(=O)O)[C@]1(C(=O)Nc3ccc(C#CC4=CCCCC4)cc31)[C@H]2c1ccccc1OCCO`: the z-score is -0.611 (inactive) in [1]; -1.84 (inactive) in test [3]; -1.36 (inactive) in test [4]; -14.6 (active) in test [5]; -1.92 (inactive) in [6]; 0.296 in test [7]. For the same compound, the z-score is 2.51 (inactive) in [8]; -1.94 (inactive) in test [9]; -1.08 in [10]; -0.986 in test [11]; -1.21 in test [12]; -4.28 in [13]. The z-score in [14] was -3.3; in test [15], -4.21; in [16], -3.56; in test [17], 1.39 (inactive); in test [18] it was -0.935; in test [19], -1.68. In test [20], the z-score is -1.84 (inactive). Besides, the composite z-score in test [2] turned out to be 1.44.

On to `COc1ccc(C(=O)O[C@H]2CC[C@]3(C)C4=C(CCC3C2(C)C)[C@]2(C)CC[C@H]([C@H](C)CCCC(C)C)[C@@]2(C)CC4)cc1` (stereo not given in full), for which the z-score in test [1] was 3.06 (inactive); in test [3] it was -0.44 (inactive); in test [4], -0.787 (inactive); in test [5], -0.246 (inactive); in [6] it was -1.6 (inactive); in test [7] it was 1.86. In addition, the z-score in test [8] was -0.13 (inactive); in test [9], 0.257 (inactive); in test [10], 0.467; in test [11], 0.373; in [12], 0.586; in test [13] it was 0.729. Further, the z-score in test [14] is 0.41; in [15] it was 0.784; in [16] it was 2.19; in [17], 0.375 (inactive); in [18] it was -0.0976; in [19] it was -1.47. Further, the z-score in test [20] was 0.936 (inactive). This compound yielded a composite z-score in [2] of -0.192.

As for `COCCOC(=O)N1C(=O)[C@@]2(c3cc(C#CC4=CCCCC4)ccc31)[C@H](c1ccc(O)cc1)N1[C@H](c3ccccc3)[C@H](c3ccccc3)OC(=O)[C@H]1[C@@H]2C(N)=O`, the z-score was -0.623 (inactive) in [1]; 2.57 (inactive) in [3]; -0.403 (inactive) in test [4]; 0.193 (inactive) in [5]; -0.104 (inactive) in [6]; -0.0587 in test [7]. The z-score was 0.823 (inactive) in [8]; 0.748 (inactive) in test [9]; 1.03 in test [10]; 0.505 in test [11]; 0.633 in [12]; -0.364 in test [13]. Moreover, the z-score was -2.77 in [14]; -4.14 in test [15]; -2.55 in [16]; 0.29 (inactive) in [17]; -0.902 in [18]; -1.19 in [19]. In addition, the z-score in test [20] is -0.954 (inactive). In test [2], this compound yielded a composite z-score of -0.523.

Take `[N-]=[N+]=NCc1ccccc1C[C@]1(C(=O)O)N=C(c2ccc(OCCCO)cc2)O[C@H]1c1ccccc1N=[N+]=[N-]`: the z-score in test [1] is 0.23 (inactive); in test [3], 36.3 (active); in test [4] it was 33.8 (active); in [5] it was 4.02 (inactive); in [6], 10 (active); in [7], 0.468. In addition, the z-score is -2.14 (inactive) in test [8]; 0.705 (inactive) in [9]; -1.92 in test [10]; -0.882 in test [11]; 1.09 in [12]; -0.826 in test [13]. In addition, the z-score in test [14] is -2.06; in test [15], -3.85; in test [16], -1.93; in [17], -0.456 (inactive); in test [18], -1.05; in test [19], -0.887. In addition, in test [20], the z-score is -1.77 (inactive). Further, the composite z-score in [2] was 0.396.

The record behind these values is PubChem BioAssay.
